Screens (PubChem)
ROS inducer – cancer cell ROS induction; U2OS ROS induction, H2DCF-DA fluorescence; ROS induction (% of piperlongumine), % at 10 µM; 46,000 tested, 2% active; in the data active = ROS induction above about 79%, passing the limit was not always enough;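 also: 0% = DMSO vehicle median and 100% = reference compound median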
An asterisk follows results filed as active. The sample as a whole holds a higher share of hits than the screen did.

SMILES | ROS inducer
C[C@@H]1CCCCO[C@H](CN(C)C(=O)Nc2cccc3ccccc23)[C@@H](C)CN([C@H](C)CO)C(=O)c2cc(NC(=O)C3CCCCC3)ccc2O1 | 22
C=CCNC(=O)c1cc2c(=O)n3cccc(C)c3nc2n(CC2CCCO2)c1=N (stereo unspecified) | 90*
CCCc1nc(C)c2c(=O)[nH]c(-c3cc(S(=O)(=O)N4CCN(CC)CC4)ccc3OCC)nn12 | 134*
COc1c(OC)c(O)c2c(=O)c(O)c(-c3ccccc3)oc2c1OC | 10
COC(=O)c1cc2c(=O)n3ccccc3nc2n(C(C)C)c1=N | -4
Cc1noc(C)c1NC(=O)Nc1ccc2c(c1)CC(=O)N([C@@H](C)CO)C[C@H](C)[C@H](CN(C)S(=O)(=O)c1cccs1)O2 | 12
C[C@H]1CN([C@@H](C)CO)C(=O)CCCn2nncc2CO[C@H]1CN(C)Cc1ccc(-c2ccccc2)cc1 | 15
Cc1ccc(S(=O)(=O)Nc2ccc3c(c2)C(=O)N([C@H](C)CO)C[C@H](C)[C@@H](CN(C)CC2CCCCC2)O3)cc1 | -12
c1ccc(-c2nsc(N3CCOCC3)n2)cc1 | 10
C=CCOC(=O)[C@H]1[C@@H]2C(=O)O[C@@H](c3ccccc3)[C@@H](c3ccccc3)N2[C@@H](c2ccc(OCCOC(=O)[C@H]3C[C@H]4C(=O)N[C@@H](CCCCNC(C)=O)C(=O)N4[C@H]3c3ccc(O)cc3)cc2)[C@]12C(=O)Nc1ccccc12 | 31
Cc1ccc(S(=O)(=O)Nc2ccc3c(c2)C(=O)N([C@H](C)CO)C[C@H](C)[C@@H](CN(C)CC2CCCCC2)OCCCC[C@@H](C)O3)cc1 | 12
Cc1noc(C)c1NC(=O)N(C)C[C@H]1Oc2c(cccc2N(C)C)C(=O)N([C@H](C)CO)C[C@H]1C | 10
CCOC(=O)c1c(NC(=O)c2nc3nc(C)cc(C(F)F)n3n2)sc2c1CCCC2 | 166*
COCCOC(=O)N1C(=O)[C@@]2(c3ccccc31)[C@H](C(=O)NC[C@H](O)c1ccccc1)[C@H]1C(=O)O[C@H](c3ccccc3)[C@H](c3ccccc3)N1[C@@H]2c1ccc(O)cc1 | 41
CCOC(=O)c1nnn2c1nc(SCC(N)=O)c1ccccc12 | 17
C[C@H](CO)N1C[C@H](C)[C@@H](CN(C)C(=O)Nc2ccc(C(F)(F)F)cc2)Oc2ccc(NC(=O)Nc3ccc4c(c3)OCO4)cc2C1=O | 35
COc1ccc(OC)c(S(=O)(=O)NCc2nn(-c3ccccc3)nc2C)c1 | -13
C[C@@H]1CN([C@H](C)CO)C(=O)c2cc(NC(=O)CCN3CCOCC3)ccc2O[C@H]1CN(C)S(=O)(=O)c1ccc(Cl)cc1 | -6
O=C(O[C@H]1[C@H](Oc2ccccc2COC(=O)C2(O)C=CCCC2=O)O[C@H](CO)[C@@H](O)[C@@H]1O)c1ccccc1 (stereo partly specified) | 6
COC(=O)c1ccc(NC(=O)CSc2nnc(-c3ccc(Br)cc3)o2)cc1 | -7
C=CCN(C#N)c1nc(N(C)C)nc(N(C)C)n1 | -15
C=CCN1C(=O)[C@]2(O[C@H](CCn3cc(CCO)nn3)[C@@H]([Si](C)(C)c3ccc(OC)cc3)[C@@H]2C)c2cc(N3C(=O)c4cccc5cccc3c45)ccc21 | 97*
COc1ccc(C#Cc2cnc3c(c2)C(=O)N([C@H](C)CO)C[C@H](C)[C@H](CN(C)C(=O)Nc2ccc4c(c2)OCO4)O3)cc1OC | 118*
CCOc1ccc(S(=O)(=O)N2CCCCC2)cc1-c1nc2c(C(C)(C)C)nn(C)c2c(=O)[nH]1 | 170*
Cc1cc(C(=O)Nc2cccc3c2O[C@@H](CN(C)Cc2ccc(Oc4ccccc4)cc2)[C@H](C)CN([C@@H](C)CO)C3=O)n(C)n1 | 117*
SMILES | ROS inducer
COc1cc(OC)c(NC(=O)CN(C)S(=O)(=O)c2ccc(C)cc2)cc1Cl | 1
COc1ccc(S(=O)(=O)Nc2cccc3c2O[C@H](CN(C)Cc2ccc(Oc4ccccc4)cc2)[C@H](C)CN([C@@H](C)CO)C3=O)cc1 | 110*
c1ccc(-c2nnc(N3CCOCC3)nc2-c2ccccc2)cc1 | 38
C[C@@H]1CCCCO[C@H](CN(C)C(=O)CCCN(C)C)[C@@H](C)CN([C@H](C)CO)C(=O)c2cc(NC(=O)NC3CCCCC3)ccc2O1 | 22
CN(C)c1ccc(-c2nc3ccc4ccccc4c3c3c2CCC3)cc1 | 10
O=C1O[C@H](c2ccccc2)[C@H](c2ccccc2)N2[C@H]1[C@@H](C(=O)O)[C@]1(C(=O)Nc3ccc(C#CC4=CCCCC4)cc31)[C@H]2c1ccc(O)cc1 | 21
CN(C)CCCNC(=O)[C@@]1(c2ccc([N+](=O)[O-])cc2)CC(=O)N(C2CCCCC2)[C@@H]1c1ccc(CO)cc1I | 31
C=CCNC(=O)[C@@H]1[C@H]2C(=O)O[C@H](c3ccccc3)[C@H](c3ccccc3)N2[C@H](c2ccccc2OCCO)[C@@]12C(=O)Nc1ccc(C#CC3=CCCCC3)cc12 | -7
O=C1Nc2ccccc2C(O)(C(=O)NCc2ccc3c(c2)OCO3)N1c1c(F)cccc1F (stereo unspecified) | -15
C[C@H]1CN([C@@H](C)CO)C(=O)Cc2cc(N(C)C)ccc2O[C@@H]1CN(C)S(=O)(=O)c1ccc(Cl)cc1 | 19
c1ccc2cc(OCCN3CCOCC3)ccc2c1 | 9
C[C@@H]1CN([C@@H](C)CO)C(=O)c2cccc(N(C)C)c2O[C@H]1CN(C)S(=O)(=O)c1ccc(F)cc1 | -6
COc1ccc(S(=O)(=O)N(C)C[C@@H]2Oc3ccc(NC(=O)Nc4ccc(F)cc4)cc3CC(=O)N([C@H](C)CO)C[C@H]2C)cc1 | -14
CCC(Sc1nnc(C)n2c1cc1oc(C)cc12)C(=O)Nc1cccc(OC)c1 (stereo unspecified) | 96*
COC(=O)c1cc(NC(=O)CN(c2cc(Cl)c(Cl)cc2Cl)S(C)(=O)=O)ccc1Cl | 38
C[C@H](CO)N1C[C@H](C)[C@@H](CN(C)S(=O)(=O)c2cccs2)OCc2cn(nn2)CCCC1=O | -26
C[C@@H]1CCCCO[C@@H](CN(C)C(=O)C2CCCCC2)[C@@H](C)CN([C@H](C)CO)C(=O)c2cc(NS(C)(=O)=O)ccc2O1 | 91*
Cc1noc(C)c1S(=O)(=O)Nc1cccc2c1O[C@@H](CN(C)Cc1ccc(-c3ccccc3)cc1)[C@@H](C)CN([C@H](C)CO)C2=O | 15
Cc1ccc(S[C@]2(C(=O)NC(C)C)CC(=O)N(C3CCCCC3)[C@@H]2c2ccc(CO)cc2I)cc1 | 201*
COc1ccc(CN(C)C[C@H]2Oc3ccc(NC(=O)Cc4ccccc4)cc3C(=O)N([C@@H](C)CO)C[C@@H]2C)cc1 | 55
COc1ccc(CCNC(=O)c2ccc3c(=O)n(CC4CCCO4)c(=S)[nH]c3c2)cc1OC (stereo unspecified) | 3
O=C(CC(NC1CC1)C(=O)O)c1ccc(Cl)cc1 (stereo unspecified) | -7
C[C@@H]1CN([C@H](C)CO)C(=O)c2cccc(NS(C)(=O)=O)c2O[C@H]1CN(C)C(=O)Nc1ccc(C(F)(F)F)cc1 | -8
N#CC(C#N)(Cc1ccccc1)Cc1ccccc1 | 2
C=C1C(=O)O[C@H]2C1[C@H](OC(=O)/C(=C/CO)COC(=O)/C(C)=C/CO)CC(=C)[C@@H]1CC(=O)[C@@H](C)[C@@H]12 (stereo partly specified) | 87*
SMILES | ROS inducer
CCCn1c(=N)c(C(=O)NC2CCCC2)cc2c(=O)n3ccccc3nc21 | 18
O=C(NCc1ccccc1)C1CCC(Cn2c(=S)[nH]c3ccccc3c2=O)CC1 (stereo unspecified) | 6
COc1ccc(S(=O)(=O)Nc2ccc3c(c2)CC(=O)N([C@H](C)CO)C[C@H](C)[C@H](CN(C)Cc2ccc(C(=O)O)cc2)O3)cc1 | 4
CC(C)NC(=O)Nc1ccc2c(c1)C(=O)N([C@H](C)CO)C[C@@H](C)[C@H](CN(C)C(=O)NC(C)C)O2 | -18
COC(=O)c1cc(NC(=O)CSc2nnc(C)s2)ccc1Cl | -5
O=S(=O)(N[C@@H]1CCCN(Cc2ccc(OCCO)cc2)C1)c1cc(C(F)(F)F)ccc1Cl | 12
COC(=O)COc1cccc(NC(=O)c2cc(OC)cc(OC)c2)c1 | 108*
